Sampled rows, rich in hits. Any-hit rate of the full collection: about 1.2%.
Yeast superoxide: reduction of superoxide in aged yeast, primary screen, HTS | S. cerevisiae aged cells, superoxide DHE fluorescence; hits give low values | superoxide response (% of plate mean), % at 10 µM | hit rate 0.18% among 330,000 | AID 2690, 2010;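 active = superoxide response under a set limit, about three screen SD below normal, cut at about 65% in these data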;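 also: yeast aged for seven days with compound at 30 °C before DHE staining; 100% = average MFI of all compound-treated wells on the plate with controls excluded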
HDAC3 inhib: HDAC3 deacetylase inhibitors, primary screen, biochemical, fluorescence, cell-free homogeneous | Histone deacetylase 3 (Homo sapiens), O15379 | recombinant HDAC3, fluorogenic peptide/trypsin coupled | inhibition, % at 8.3 µM | hit rate 0.15% among 320,000 | AID 2718, 2010; in the data active = inhibition above about 26%, passing the limit was not always enough
Target sequence (O15379 whole entry, looked up): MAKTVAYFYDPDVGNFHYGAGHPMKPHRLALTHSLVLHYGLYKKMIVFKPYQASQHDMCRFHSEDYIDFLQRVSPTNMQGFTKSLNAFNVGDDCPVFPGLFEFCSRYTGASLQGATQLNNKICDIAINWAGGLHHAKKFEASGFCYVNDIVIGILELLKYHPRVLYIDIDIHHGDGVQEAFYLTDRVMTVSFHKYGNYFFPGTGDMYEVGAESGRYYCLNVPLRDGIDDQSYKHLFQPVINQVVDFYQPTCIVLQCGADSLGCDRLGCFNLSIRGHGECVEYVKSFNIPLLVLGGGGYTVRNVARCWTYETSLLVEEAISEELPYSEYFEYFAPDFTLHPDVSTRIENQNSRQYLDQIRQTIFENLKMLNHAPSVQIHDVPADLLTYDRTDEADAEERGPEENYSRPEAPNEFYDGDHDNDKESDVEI
HIF act: HIF pathway transcriptional activators, primary screen, cell-based, U2OS HRE-luciferase, luminescence; U2OS HRE-luciferase reporter; normalized: DMSO 0%, desferrioxamine 100%; activation, % at 7.5 µM (by protocol); hit rate 0.32% among 300,000;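 active = mean activation of at least 10% of the iron chelator positive control signal, with at least half of replicates also reaching 10%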
LANA-H2A inh: blockers of LANA interaction with H2A/H2B – biochemical, FP readout, HTS, primary screen | Protein LANA1 (Human herpesvirus 8 type P (isolate GK18)), Q9QR71 | cell-free LANA-H2A/H2B peptide, fluorescence polarization | inhibition, % (test concentration not listed) | hit rate 0.6% among 320,000 | AID 2629, 2010; in the data active = inhibition mostly above about 10%, no sharp cut-off; inactive = mostly below about 6.7%
The depositor's hits bear a star; · = no result given; + = active, no number.

SMILES	Yeast superoxide	HDAC3 inhib	HIF act	LANA-H2A inh
CN(C)S(=O)(=O)c1ccc(NC(=O)CSc2nnc(-c3ccco3)n2N)cc1	106	2	·	-11
CCOC(=O)C1(CCCc2ccccc2)CCN(C(=O)C2CCCO2)CC1 (stereo unspecified)	112	8	0	-10
O=C(CCN1CCN(c2ccccc2)CC1)N/N=C/c1ccccc1O	98	-1	17*	-3
CC1C(=O)N(c2ccc(S(=O)(=O)N(C)C)cc2)C1(/C=C/c1ccccc1)C(=O)NC1CCCC1 (stereo unspecified)	94	-1	0	-7
Cc1ccc(S(=O)(=O)NC(C(=O)OCC(=O)NC2CCS(=O)(=O)C2)C(C)C)cc1 (stereo unspecified)	94	2	0	-5
O=C(NCCc1nc2ccccc2[nH]1)/C(=C/c1ccco1)NC(=O)c1ccccc1Br	99	3	1	14*
O=C(C1CC(=O)N(c2ccc(Cl)cc2)C1)N1CCC(c2nc3ccccc3[nH]2)CC1 (stereo unspecified)	99	·	0	·
CCN(C(=O)COC(=O)c1cc(Cl)ccc1OC)c1c(N)n(Cc2ccccc2)c(=O)[nH]c1=O	104	-1	·	39*
Cc1cccc2sc(NNC(=O)c3ccc(S(=O)(=O)N4CCc5ccccc5C4)cc3)nc12	109	9	14*	-1
CCC(Oc1ccccc1)C(=O)N1CCN(S(=O)(=O)c2ccccc2)CC1 (stereo unspecified)	98	11	·	-3
CCN1CCS/C1=C/C=C/C1=[N+](CC)CCS1	100	36*	0	1
O=C1C2C3C=CC(C3)C2C(=O)N1Nc1ccc([N+](=O)[O-])cc1[N+](=O)[O-] (stereo unspecified)	98	0	-1	16*
CC1CN(CC(=O)Nc2ccc([N+](=O)[O-])cc2Br)CC(C)O1 (stereo unspecified)	105	-2	0	+
Cc1ccc(CN2C(=O)CCC2C(=O)NCc2cccnc2)cc1 (stereo unspecified)	115	-2	0	18*
Cc1ccc(N(C(=O)CCC(=O)Nc2ccccn2)C(C(=O)NC(C)C)c2ccc(F)cc2)cc1 (stereo unspecified)	95	-2	0	18*
CN(CC(=O)NCCc1ccc(S(N)(=O)=O)cc1)S(=O)(=O)/C=C/c1ccccc1	96	-3	0	6
CC(=O)Nc1ccc(NC(=O)Nc2ccc(C)cc2C)cc1	80	6	0	15*
CCCN(C(=O)CSc1nnnn1-c1ccccc1OC)C1CCS(=O)(=O)C1 (stereo unspecified)	99	-13	0	-5
CCC1=NNc2cccc3c(OC)ccc1c23	55*	31*	1	7
O=C(Nc1ccnn1C1CCN(Cc2cccc(OCCO)c2)CC1)C1CCOC1 (stereo unspecified)	115	7	0	1
COc1ccc(OC)c(/C=N/NC(=O)c2[nH]ncc2Br)c1	71	1	1	-2
COC(=O)c1cc2n(n1)CCN(Cc1cccc(OC)c1)C2=O	89	4	0	20*
COc1ccc(C)cc1-n1nnnc1SC(C)C(=O)NC1CCCC1 (stereo unspecified)	80	-2	·	-4
CN1C(=O)[C@@H]2[C@H](C1=O)[C@@H]1C(=O)Nc3ccccc3C(=O)N1[C@@H]2c1ccc(Br)cc1	102	-6	1	-3
COc1ccc(Cl)cc1S(=O)(=O)N1CCC(C(=O)NC2CC2)CC1	107	0	0	-4
SMILES	Yeast superoxide	HDAC3 inhib	HIF act	LANA-H2A inh
CCCCC(=O)NC(c1ccc([N+](=O)[O-])cc1)c1c(O)ccc2ccccc12 (stereo unspecified)	108	4	0	-3
CCN(CC)CCCNC(=O)C1c2ccccc2C(=O)N(C)C1c1ccc(OC)cc1 (stereo unspecified)	92	-3	795*	3
Cc1csc2nc(SCC(=O)Nc3ccccc3F)[nH]c(=O)c12	108	-4	0	28*
CCOC(=O)C1C(=O)CC(C)(O)C(C(=O)OCC)C1c1ccc2c(c1)OCO2 (stereo unspecified)	77	-2	-16	178*
Cc1cc(C(=O)N2CCC(C(N)=O)CC2)c(C)o1	99	-10	·	-24
Oc1c(C(c2ccccc2Cl)N2CCCC2)ccc2cccnc12 (stereo unspecified)	87	4	59*	0
CCC(C)c1ccc(NC(=O)C2CC3CCC2C3)cc1 (stereo unspecified)	103	9	3	-2
O=C(c1ccc(-c2cccc(C(F)(F)F)c2)o1)N1CCCC(C(F)(F)F)C1 (stereo unspecified)	100	30*	2	-2
O=[N+]([O-])c1ccccc1N/N=C/c1c[nH]c2ccccc12	98	6	3	-7
COc1ccc(C2C(C(=O)NCc3ccco3)c3ccccc3C(=O)N2C)cc1 (stereo unspecified)	105	-1	-1	3
COc1ccccc1NS(=O)(=O)c1ccc2oc(SCC(C)=O)nc2c1	94	42*	0	1
CCN1C(=O)c2ccc(C(=O)Nc3cccc(C(=O)O)c3)cc2C1=O	95	-3	0	-2
O=C(NCCSc1c[nH]c2ccccc12)C1CC1	93	0	0	4
Cc1ccc(C)c(OCCC(=O)NCCc2ccc(S(N)(=O)=O)cc2)c1	91	-3	0	29*
COc1ccc2c(c1OC)C(=O)N(c1ccc(C)cc1)C2=O	96	0	1	16*
C#CCOCCOCCOCCNc1nc(N2CCN(C(=O)[C@H](CCC(=O)O)n3cc([C@@H](N)CC(N)=O)nn3)CC2)nc(N2CCN(C(=O)[C@H](CCC(=O)O)n3cc([C@@H](N)CC(N)=O)nn3)CC2)n1	95	-13	·	156*
COc1ccc(N2CSC3=C(C#N)C(c4cc(OC)c(OC)cc4OC)CC(=O)N3C2)c(OC)c1 (stereo unspecified)	107	38*	0	3
Cc1c(C)c2ccc(OCC(=O)N3CCOCC3)c(C)c2oc1=O	93	-18	4	+
Fc1cccc(CCN2CCNC[C@@H]2CC2CCCCC2)c1	92	4	·	3
NC(=O)c1ccc2c(=O)n3c(-c4cccs4)csc3nc2c1	91	14	1	-5
CC(=C/c1ccccc1)/C=N/NC(=O)c1nnn(-c2nonc2N)c1CN1CCC(C)CC1	91	4	0	5
CC1(c2cc(C(F)(F)F)n3nc(C(=O)O)cc3n2)CC1	99	2	1	6
COc1ccc(CC(NC(C)=O)C(=O)NC2CCN(C(=O)Nc3ccc(Cl)cc3)CC2)cc1OC (stereo unspecified)	101	-9	37*	2
CCc1n[nH]c(=S)n1/N=C/c1ccc(-c2ccc(Br)cc2)o1	109	15	22*	1
CCCOc1c(Br)cc(C(=O)OCC(=O)NC(=O)c2cccn2C)cc1OC	95	3	·	+
Cc1cc2c(=O)n(Cc3ccco3)c(SCC(=O)c3ccc(Cl)s3)nc2s1	112	27*	0	3
COc1ccc(NC(=O)N2c3ccc(OC)cc3C(C)=CC2(C)C)cc1	85	-6	0	7
